Inconclusive results are not listed. Activity calls are given as the source filed them. Calls follow the shape of the full dose curve.
Legend:
[1] = target: Acetylcholinesterase (Homo sapiens) (UniProt P22303); experiment: Acetylcholinesterase (AChE) small molecule antagonists: colormetric cell-based qHTS assay (AID 1347395); also: nearly all actives have a fitted effect of over 30% in size
Outline: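 Quantitative HTS in attached SH-SY5Y cells: 30 min compound exposure, then 90 min with acetylthiocholine and DTNB at 37 C; colour from thiocholine reports AChE activity.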

[2] = target: Acetylcholinesterase (Homo sapiens) (UniProt P22303); experiment: Acetylcholinesterase (AChE) small molecule antagonists: enzyme-based qHTS assay (AID 1347397); details: Potency: AChE enzyme activity inhibition; outcome: AChE enzyme activity inhibition; also: nearly all actives have a fitted effect of over 55% in size
Outline: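 In this quantitative HTS, compounds from the Tox21 10K collection were preincubated 30 min at ambient temperature with recombinant human AChE dispensed at 50 mU/mL. Hydrolysis of acetylthiocholine was then followed for 10 min by DTNB colour development.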

[3] = target: Acetylcholinesterase (Homo sapiens) (UniProt P22303); experiment: Acetylcholinesterase (AChE) small molecule antagonists: fluorescence cell-based qHTS assay (AID 1347398); details: Potency: AChE activity; outcome: AChE activity; also: nearly all actives have a fitted effect of over 50% in size
Outline: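 Cells (SH-SY5Y) attached overnight, were dosed with compound or DMSO vehicle for 30 min at 37 C, and then incubated 40 min at room temperature with acetylthiocholine and Thiolite Green; green fluorescence indexed AChE activity.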

[4] = target: Acetylcholinesterase (Homo sapiens) (UniProt P22303); experiment: Acetylcholinesterase (AChE) small molecule antagonists: enzyme-based qHTS assay with human liver microsomes (AID 1347399); details: Potency: qHTS inhibition; outcome: qHTS inhibition; also: nearly all actives have a fitted effect of over 60% in size
Outline: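 Recombinant human AChE (50 mU/mL in the enzyme mix) and human liver microsomes (0.25 mg/mL final) were preincubated with compound and NADPH (0.25 mg/mL final) for 30 min at 37 C. Acetylthiocholine/DTNB was then added; thiocholine was read colorimetrically after 10 min at room temperature.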

Measured: Potency

Acetylcholinesterase (Homo sapiens), sequence (P22303 whole entry, looked up): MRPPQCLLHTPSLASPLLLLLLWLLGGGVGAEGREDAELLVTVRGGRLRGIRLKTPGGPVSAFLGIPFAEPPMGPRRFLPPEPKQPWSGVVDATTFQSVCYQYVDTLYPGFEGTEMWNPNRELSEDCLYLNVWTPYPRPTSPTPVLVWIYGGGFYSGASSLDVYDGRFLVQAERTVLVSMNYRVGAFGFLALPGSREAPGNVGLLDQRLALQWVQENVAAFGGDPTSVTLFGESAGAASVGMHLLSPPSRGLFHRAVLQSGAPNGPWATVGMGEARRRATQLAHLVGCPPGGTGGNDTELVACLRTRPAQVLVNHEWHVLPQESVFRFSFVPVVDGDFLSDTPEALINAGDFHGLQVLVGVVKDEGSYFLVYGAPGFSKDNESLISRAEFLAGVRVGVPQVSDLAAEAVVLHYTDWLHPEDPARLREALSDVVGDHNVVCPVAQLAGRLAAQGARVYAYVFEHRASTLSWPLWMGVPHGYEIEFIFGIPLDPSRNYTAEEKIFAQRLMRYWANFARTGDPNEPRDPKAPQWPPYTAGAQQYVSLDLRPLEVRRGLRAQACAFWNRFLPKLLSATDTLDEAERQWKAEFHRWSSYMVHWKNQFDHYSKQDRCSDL

ClC(Cl)(Br)Br
inactive: all assays above

C=C(C)C(=O)OCC(O)COc1ccc(C(C)(C)c2ccc(OCC(O)COC(=O)C(=C)C)cc2)cc1 (stereo not given)
inactive: all assays above

C1OCOCO1
inactive: all assays above

Nc1nc(Cl)nc2c1ncn2[C@@H]1O[C@H](CO)[C@@H](O)[C@@H]1F
inactive: all assays above

CCCCOc1ccc(OCCCN2CCOCC2)cc1
inactive: all assays above

OC1(c2ccc(Cl)cc2)CCNCC1
inactive: all assays above

CC(C)CCCC(C)CCO (stereo not given)
inactive: all assays above

CCC(=O)C(=O)CC
inactive: all assays above

O=C(N/N=C/c1ccccc1O)c1ccncc1
inactive: all assays above

O=C(Nc1ccccc1)c1ccccc1O
inactive: all assays above

C=CC(C)(O)CC/C=C(\C)CCC=C(C)C (stereo not given)
inactive: all assays above

CC(=N\O)/C(C)=N/O
inactive: all assays above

Cc1cc(C)cc([N+](=O)[O-])c1
inactive: all assays above

COc1ccc(-c2ccc3cc(C(=O)O)ccc3c2)cc1C12CC3CC(CC(C3)C1)C2
inactive: all assays above

Cc1ccc(C2OC[C@@H]3OC(c4ccc(C)cc4)O[C@H]([C@H](O)CO)[C@@H]3O2)cc1 (stereo not given in full)
inactive: all assays above

From PubChem BioAssay (Tox21)
